# Reference: publication PMC4336329 (PLoS ONE, 2015)
# Screen size: about 310,000 compounds; about 14,000 (4.5%) showed an effect of 50% or more. Effects have a minus sign here. This excerpt belongs to a sample that is enriched for strong results.
# Target: human ether-à-go-go-related gene (hERG) potassium channel (human, UniProt Q12809)
# Test: primary screen, population patch clamp on CHO cells stably expressing hERG; higher = less effect of the substance
# 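Note: peak tail current of the secondary pulse compared with the same well before compound.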
# Chain of human ether-à-go-go-related gene (hERG) potassium channel (Q12809 whole entry, looked up): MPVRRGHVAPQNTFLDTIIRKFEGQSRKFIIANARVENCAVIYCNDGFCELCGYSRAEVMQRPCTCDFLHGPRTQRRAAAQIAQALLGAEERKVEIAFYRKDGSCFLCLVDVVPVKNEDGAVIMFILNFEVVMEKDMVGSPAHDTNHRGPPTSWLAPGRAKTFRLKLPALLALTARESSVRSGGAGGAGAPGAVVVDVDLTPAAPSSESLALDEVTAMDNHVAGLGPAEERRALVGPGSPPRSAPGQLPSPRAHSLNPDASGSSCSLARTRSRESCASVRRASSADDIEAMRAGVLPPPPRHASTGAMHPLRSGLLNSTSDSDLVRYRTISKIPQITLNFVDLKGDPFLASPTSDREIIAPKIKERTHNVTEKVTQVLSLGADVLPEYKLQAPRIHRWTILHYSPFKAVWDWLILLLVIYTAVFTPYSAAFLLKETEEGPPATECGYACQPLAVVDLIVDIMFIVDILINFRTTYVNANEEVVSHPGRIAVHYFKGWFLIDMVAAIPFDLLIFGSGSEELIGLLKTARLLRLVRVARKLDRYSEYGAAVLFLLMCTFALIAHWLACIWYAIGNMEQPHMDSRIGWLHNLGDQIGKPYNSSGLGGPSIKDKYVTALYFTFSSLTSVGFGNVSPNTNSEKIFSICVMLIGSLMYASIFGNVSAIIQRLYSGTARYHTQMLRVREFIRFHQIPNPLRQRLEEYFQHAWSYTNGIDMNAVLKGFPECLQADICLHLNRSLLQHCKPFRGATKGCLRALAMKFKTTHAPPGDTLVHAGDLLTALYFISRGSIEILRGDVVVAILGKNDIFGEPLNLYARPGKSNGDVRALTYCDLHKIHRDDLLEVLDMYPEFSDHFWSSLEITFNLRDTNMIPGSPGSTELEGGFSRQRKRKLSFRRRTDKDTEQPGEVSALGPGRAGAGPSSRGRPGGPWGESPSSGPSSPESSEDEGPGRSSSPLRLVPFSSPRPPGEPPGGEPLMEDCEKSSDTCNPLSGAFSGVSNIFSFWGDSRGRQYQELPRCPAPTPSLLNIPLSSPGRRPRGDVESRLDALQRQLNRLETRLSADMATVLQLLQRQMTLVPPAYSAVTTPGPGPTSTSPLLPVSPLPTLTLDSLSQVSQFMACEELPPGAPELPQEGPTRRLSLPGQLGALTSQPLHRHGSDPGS
row,Compound,"hERG current change (%, negative = inhibition) at 10uM"
1,Cc1ccc(Nc2nnc(SCC(=O)Nc3ccccc3[N+](=O)[O-])s2)cc1,7.88%
2,CN(NC(=O)COc1ccccc1)C1=NS(=O)(=O)c2ccccc21,26.1%
3,COc1ccc(CC(=O)Nc2sc3c(c2C#N)CC(C)(C)NC3(C)C)cc1OC,-3.63%
4,O=C(Nc1ccc2c(c1)OCO2)c1cc(-c2cccc(O)c2)on1,-63.1%
5,COc1cccc(-c2ncc3ccccn23)c1.O=C(O)C(=O)O,-5%
6,COC(=O)COc1cccc(/C=N/NC(=O)CCSc2ccccc2)c1,-15.7%
7,O=C(c1cc2ccccc2cc1O)N1CCN(c2ccc([N+](=O)[O-])cc2)CC1,-40.3%
8,NS(=O)(=O)c1cccc(NC(=O)COC(=O)C2(c3cccc(F)c3)CCCC2)c1,-6.66%
9,CCC1CCCCN1C(=S)Nc1cccc(S(=O)(=O)N(C)C)c1 (centres unmarked),-6.73%
10,O=C1CN(C(=O)c2cccc(F)c2)C(c2ccc(F)cc2)c2cc(F)ccc2N1 (centres unmarked),-15.4%
11,COc1ccccc1CNC(=O)c1cnn2c(C(F)F)cc(C)nc12,-26.4%
12,O=C(NCC(=O)N(Cc1ccco1)C(C(=O)NC1CCCC1)c1ccncc1)c1cccs1 (centres unmarked),-0.29%
13,CC(C)c1ccc2c(c1)C(N1CCN(C)CC1)Cc1cccnc1S2.O=C(O)/C=C\C(=O)O (centres unmarked),-50.6%
14,CCOc1cc(C)nc(N2CCN(C3CCCCC3)CC2)n1,-67.5%
15,Cc1cc(C(F)(F)F)nn1Cc1ccc(C(=O)NCc2ccco2)o1,5.14%
16,Cc1cccc(NC(=O)c2ccc(-c3ccccc3[N+](=O)[O-])o2)c1,-55.2%
17,CCOC(=O)c1c(C)[nH]c(C(=O)CN2C(=O)NC3(CCCC3)C2=O)c1C,-1.87%
18,CCOC(=O)C1(CCc2ccccc2)CCN(Cc2ccn[nH]2)CC1,-72.5%
19,c1ccc(CSCc2cn3ccsc3n2)cc1,-4.45%
20,Cc1ccc(S(=O)(=O)c2cc3c(=O)n4ccccc4nc3n(C3CCCC3)c2=N)cc1,6.01%
21,CCOC(=O)c1cccc(P(=O)(C(C)(C)C)C(C)(C)C)c1,17.1%

row,Compound,"hERG current change (%, negative = inhibition) at 10uM"
1,CCOc1cc(C(=O)Nc2ccc3c4c(cccc24)C(=O)N3CC)cc(OCC)c1OCC,-5.15%
2,Cc1cc(C)n(-c2ccc(C(=O)N3CCN(c4ccccn4)CC3)cc2)n1,-32.5%
3,O=C(NCCc1ccccc1)c1ccc(S(=O)(=O)N2CCCC2)cc1,-5.37%
4,N#Cc1ccc(C(=O)Nc2ccc([N+](=O)[O-])cc2)c(F)c1,4.42%
5,Cc1noc(N)c1C1(O)C(=O)Nc2c(Cl)cc(Cl)cc21 (centres unmarked),0.32%
6,CCN(CC)CCNC(C(=O)Nc1ccc([N+](=O)[O-])cc1Br)c1ccccc1 (centres unmarked),-77%
7,O=C(CCSCc1ccc(Cl)cc1)NCCC1=CCCCC1,11.4%
8,Cc1ccc(-n2c(SCC(N)=O)nnc2-c2ccc(S(=O)(=O)N3CCCCC3)cc2)c(C)c1,-52.7%
9,COc1ccc(-c2nnc(CSc3nc4ccccc4c(=O)n3C)o2)cc1OC,-4.89%
10,COc1cc(-c2nc(CN3CCN(CC(C)C)C(=O)[C@@H]3C)c(C)o2)ccc1F,-14.2%
11,CN1CCN(c2nc(N3CCN(CCO)CC3)nc3ccccc23)CC1.Cl,7.33%
12,CC1CCN(CCCNC(=O)c2nn(C)c3c2CS(=O)(=O)c2ccccc2-3)CC1,-23.6%
13,CCC(C)NC(=O)Cn1c(=O)sc2ccccc21 (centres unmarked),4.15%
14,COc1ccc(NC(=S)Nc2cccnc2)c(OC)c1,8.2%
15,CC(=O)Nc1ccc(S(=O)(=O)NCC2CCC(C(=O)N3CCCCCC3)CC2)cc1 (centres unmarked),5.67%
16,O=C(O)c1cccc2c1C(=O)N(CC1CCCO1)C2 (centres unmarked),24.2%
17,CC(C)(C)n1nc2c(c1NC(=O)COc1ccc(Cl)cc1)CS(=O)(=O)C2,-46.5%
18,Cc1ccc(CN2CCCC(C(=O)c3ccc4c(c3)OCO4)C2)cc1C (centres unmarked),-64.6%
19,O=C(CN(C(=O)CCC(=O)Nc1ccccn1)c1ccc2c(c1)OCO2)NCc1ccc(F)cc1,9.42%
20,Cc1ccc(OCCCCn2ccnc2C)c(C)c1.O=C(O)C(=O)O,-64.1%
21,CCN(CC)c1nc2ccccc2c(N)c1-c1ccccc1.O=C(O)C(=O)O,-77%

row,Compound,"hERG current change (%, negative = inhibition) at 10uM"
1,COCCn1nnnc1C(C(C)C)N1CCN(C(=O)c2ccco2)CC1.Cl (centres unmarked),-1.29%
2,COc1ccc(NC(=O)NCCN2CCCCC2)cc1,-10.1%
3,CCCCn1nc(C(=O)NCC2COc3ccccc3O2)c2ccccc2c1=O (centres unmarked),-49.1%
4,O=C(Cc1ccc(S(=O)(=O)N2CCCC2)s1)N1CCOCC1,-0.493%
5,Cc1cc2nc3n(c2cc1C)CC1CC(C(=O)NCC2CC2)N(C)C31 (centres unmarked),-1.83%
6,NS(=O)(=O)c1cccc(NC(=O)CSc2nnc(C3CC3)n2C2CC2)c1,8.95%
7,COc1ccc(C(=O)C2CCCN(Cc3cccn3-c3ccccn3)C2)cc1F (centres unmarked),-78.5%
8,Cc1ccc(S(=O)(=O)N2CCN(c3cc4c(cc3[N+](=O)[O-])n(C)c(=O)n4C)CC2)cc1,-4.2%
9,Cc1cccc(N2CCN(C(=O)c3ccc4c(c3)NC(=O)C(CSCc3cccc(F)c3)N4)CC2)c1C (centres unmarked),15.9%
10,Cc1nn(Cc2ccc(Cl)c(Cl)c2)c(C)c1NC(=O)c1cc(-c2ccc3c(c2)OCO3)on1,6.42%
11,CSc1nsc(SCC(=O)NCc2ccc(C)cc2)n1,10.1%
12,COc1ccccc1C(=O)C1CCCN(Cc2cccc(OCCO)c2)C1 (centres unmarked),-19.6%
13,COCCC(=O)N1CCC(Oc2ccc(C(=O)NCc3ccon3)cc2)CC1,3.38%
14,COc1ccc(C(C)=O)cc1CSc1nc2cc(C(=O)O)ccc2c(=O)n1Cc1ccccc1,12.7%
15,OCCC1CN(Cc2cccc(O)c2)CCN1CCc1ccccc1 (centres unmarked),-24.4%
16,CC(C)Nc1ccc(-n2nc3ccccc3[n+]2[O-])cc1,6.09%
17,COc1ccc(NC(=O)N2CCN(c3cccc(C(F)(F)F)c3)CC2)cc1,-1.89%
18,CCCN(CC(=O)Nc1ccccc1C)C(=O)Cc1c(C)nc2ccccc2c1C,-77.4%
19,O=C(COC(=O)CNC(=O)c1cccc(Br)c1)Nc1nnc(-c2ccccc2)o1,-0.546%
20,CCOC(=O)C1CCCN(Cc2ccccc2C)C1 (centres unmarked),-15.1%
